# Test results taken from PubChem BioAssay AID488933 (Broad Institute, 2010).
# Potency and affinity values are given separately. The source made the active and inactive calls.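 How the source made its calls: active means compounds lowering the cell viability signal, with fitted half-maximal dose at most ten times the top valid dose; inconclusive means flat partial drop of 30 to 70 percent, or poor fit; inactive means flat near zero, weak potency, or rising signal.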
# Experiment: mammalian cell toxicity, NIH-3T3 fibroblasts, dose response, cytotoxicity control for reversing antifungal drug resistance, Alamar Blue, dry powder, set 3 (AID 488933)
# Conditions: NIH-3T3 viability with fluconazole, 48 h; series mostly up to 26 µM; activity change, negative = toxicity: at the top concentration
row,Structure (SMILES),"activity change, negative = toxicity"
1,COc1ccc(C(=O)N2CCN(c3ccccn3)CC2)cc1,-1.51% (inactive)
2,O=C(c1ccc(Cl)cc1)N1CCN(c2cccc(C(F)(F)F)n2)CC1,4.33% (inactive)
3,CC(C)C(=O)N1CCN(c2ccccn2)CC1,9.72% (inactive)
4,O=C(c1ccccc1Cl)N1CCN(c2ccccn2)CC1,6.83% (inactive)
5,O=C(c1ccc(Cl)cc1)N1CCN(c2nccs2)CC1,-5.96% (inactive)
6,CCCCC(=O)N1CCN(c2ccccn2)CC1,-1.2% (inactive)
7,O=C(c1ccc(Cl)cc1)N1CCN(c2ccc(C(F)(F)F)cn2)CC1,-0.994% (inactive)
8,O=C(c1ccc(Cl)cc1)N1CCN(c2nc3ccccc3s2)CC1,-2.51% (inactive)
9,O=C(c1ccc(F)cc1)N1CCN(c2ccccn2)CC1,6.84% (inactive)
10,O=C(c1ccc(Cl)cc1)N1CCN(c2ncccc2C(F)(F)F)CC1,1.94% (inactive)
11,c1ccc(N2CCNCC2)nc1,6.03% (inactive)
12,Cc1ccc(N2CCN(C(=O)c3ccc(Cl)cc3)CC2)nc1,-4.89% (inactive)
13,O=C(c1ccc(Cl)cc1)N1CCN(c2cnccn2)CC1,5.64% (inactive)
14,Cn1ccnc1N1CCN(C(=O)c2ccc(Cl)cc2)CC1,-3.06% (inactive)
15,Cc1ccc(N2CCN(C(=O)c3ccc(Cl)cc3)CC2)nn1,0.652% (inactive)
16,O=C(c1cccc(Cl)c1)N1CCN(c2ccccn2)CC1,1.16% (inactive)
17,COc1cccnc1N1CCN(C(=O)c2ccc(Cl)cc2)CC1,7.07% (inactive)
18,N#Cc1cccnc1N1CCN(C(=O)c2ccc(Cl)cc2)CC1,-3.83% (inactive)
19,O=C(c1ccc(Cl)cc1)N1CCN(c2ncccn2)CC1,-2.51% (inactive)
20,N#Cc1ccc(C(=O)N2CCN(c3ccccn3)CC2)cc1,3.01% (inactive)
21,CC(C)C(=O)N1CCN(c2ccnc3cc(Cl)ccc23)CC1,11.1% (inactive)
